Each compound was assayed on PRKD3.
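Note: kd values determined as follow-up on hits from a single-replicate KINOMEscan panel screen.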

Structure (SMILES) | Kd [nM]
CS(=O)(=O)CCNCc1nc(-c2ccc3ncnc(Nc4ccc(OCc5ccccc5)c(Cl)c4)c3c2)cs1.Cl [GW582764] | > 10000
FC(F)(F)c1ccccc1-c1cc(-c2c[nH]nc2-c2ccccn2)ccn1 [GW679396] | > 10000
Cc1ccccc1-c1cc(-c2c[nH]nc2-c2ccccn2)ccn1 [GW680061] | > 10000
COC(=O)C(Cc1ccccc1)NC(=O)NC1CCN(c2ccnc(Nc3ccc(F)cc3)n2)C1 (stereo not drawn) [GSK1379714] | > 10000
COc1ccc(Nc2nccc(-c3ccc(NC(=O)c4cc5cc(F)ccc5[nH]4)cc3)n2)cc1 [GSK1229496] | > 10000
COc1ccc(Nc2nccc(N3CCC(NC(=O)c4cc5ccccc5s4)C3)n2)cc1 (stereo not drawn) [GSK1379738] | > 10000
COc1cccc(C2=C(Nc3cc(Cl)c(O)c(Cl)c3)C(=O)NC2=O)c1 [SB-390767] | > 10000

Each compound was assayed on PRKG2.

Structure (SMILES) | Kd [nM]
COc1ccc(Nc2nccc(N3CCC(NC(=O)C(C)c4ccc(Cl)cc4)C3)n2)cc1 (stereo not drawn) [GSK1379735] | > 10000
NS(=O)(=O)c1cccc(N/C=C2\C(=O)Nc3ccc(S(=O)(=O)Cc4c(Cl)cccc4Cl)cc32)c1 [GSK398099] | > 10000
Cn1cnc2c(N)ncnc21 [SKF-97623] | > 10000
Cn1cncc1C(=O)NC1CCN(c2ccnc(Nc3ccc(F)cc3)n2)C1 (stereo not drawn) [GSK1379717] | > 10000
CNC(=O)c1ccc(C)c(-n2c(C)cc(OCc3ccc(F)cc3F)c(Br)c2=O)c1 | > 10000
CC[C@@H]1CO[C@H](C(=O)Nc2ccccc2)CN1c1cc(-c2ccc3c(N)n[nH]c3c2)nc(NC)n1 [GSK2376236] | 400
Cn1cncc1-c1cc2c(Nc3ccc(OCc4ccccc4)cc3)ncnc2cn1 [GW281179] | 3300
CNc1cc(-c2ccc3c(N)n[nH]c3c2)nc(N)n1 [GSK2224810] | 39
Cc1c(Cn2c(C)c(C)n3c(=O)cc(N4CCOCC4)nc23)cccc1C(F)(F)F [GSK2328680] | > 10000

These compounds were tested on RIOK1.

Structure (SMILES) | Kd [nM]
O=C(Nc1n[nH]c2cc(-c3ccsc3)ccc12)C1CC1 [SB-732932] | 180
Nc1cccc(-c2ccc3c(N)n[nH]c3c2)n1 [GSK2192730] | 390
CC(C)c1cc(-c2ccc3c(N)n[nH]c3c2)nc(N)n1 [GSK2250882] | 580
CNc1cc(-c2ccc3c(N)n[nH]c3c2)nc(N)n1 [GSK2224810] | 1100

What follows are compounds tested on RIPK2.

Structure (SMILES) | Kd [nM]
CS(=O)(=O)CCNCc1nc(-c2ccc3ncnc(Nc4ccc5c(cnn5Cc5ccccc5)c4)c3c2)cs1.Cl.Cl [GW569716] | 67
Cn1cncc1-c1cc2c(Nc3ccc(OCc4ccccc4)cc3)ncnc2cn1 [GW281179] | 65
CC(C)c1ccc(O)cc1Nc1ccnc2ccc(C(F)(F)F)cc12 [GW482059] | > 10000
O=C(Nc1n[nH]c2nc(-c3cccs3)c(Br)cc12)C1CC1 [SB-735297] | > 10000

The compounds below were run on ROCK1.

Structure (SMILES) | Kd [nM]
c1ccc(-c2ccnc3[nH]ccc23)cc1 [SB-693578] | 150
Cn1cncc1-c1cc2c(Nc3ccc(OCc4ccccc4)cc3)ncnc2cn1 [GW281179] | 590
CC(C)c1ccc(O)cc1Nc1ccnc2ccc(C(F)(F)F)cc12 [GW482059] | > 10000

These compounds were tested on T1, RSK4(Kin.Dom.2-C-terminal).
T1 construct: gene RPS6KA6

Structure (SMILES) | Kd [nM]
Cc1cccc2c(-c3ccncn3)c(-c3ccc(F)cc3)nn12 [GW515532] | 6800
Fc1ccc(-c2nc3n(c2-c2ccncc2)CCS3)cc1 [GI98581] | 260
Fc1ccc(-c2nc[nH]c2-c2ccncc2)cc1 [SB-217360] | 310

From PMC5540273 (PLoS ONE, 2017)
